The results in this text go back to ChEMBL document CHEMBL3988442, “University of Dundee, Small-Polar-MMV Screening Library” (2021).

Holding throughout (set-up): scale not given: direction of the effect not stated beside the values
Assay [1] addresses Protein translocase subunit SecA (Escherichia coli (strain K12)) (UniProt P10408). The experiment in a line: Assay to Identify E. coli SecA ATPase Inhibitors. The note with it: 30 µM. Type of assay: functional.
The target in assay [2] is T1, Ubiquitin-activating enzyme e1, putative (Leishmania donovani (strain BPK282A1)) (UniProt E9BSI1).
T1 sequence (whole entry): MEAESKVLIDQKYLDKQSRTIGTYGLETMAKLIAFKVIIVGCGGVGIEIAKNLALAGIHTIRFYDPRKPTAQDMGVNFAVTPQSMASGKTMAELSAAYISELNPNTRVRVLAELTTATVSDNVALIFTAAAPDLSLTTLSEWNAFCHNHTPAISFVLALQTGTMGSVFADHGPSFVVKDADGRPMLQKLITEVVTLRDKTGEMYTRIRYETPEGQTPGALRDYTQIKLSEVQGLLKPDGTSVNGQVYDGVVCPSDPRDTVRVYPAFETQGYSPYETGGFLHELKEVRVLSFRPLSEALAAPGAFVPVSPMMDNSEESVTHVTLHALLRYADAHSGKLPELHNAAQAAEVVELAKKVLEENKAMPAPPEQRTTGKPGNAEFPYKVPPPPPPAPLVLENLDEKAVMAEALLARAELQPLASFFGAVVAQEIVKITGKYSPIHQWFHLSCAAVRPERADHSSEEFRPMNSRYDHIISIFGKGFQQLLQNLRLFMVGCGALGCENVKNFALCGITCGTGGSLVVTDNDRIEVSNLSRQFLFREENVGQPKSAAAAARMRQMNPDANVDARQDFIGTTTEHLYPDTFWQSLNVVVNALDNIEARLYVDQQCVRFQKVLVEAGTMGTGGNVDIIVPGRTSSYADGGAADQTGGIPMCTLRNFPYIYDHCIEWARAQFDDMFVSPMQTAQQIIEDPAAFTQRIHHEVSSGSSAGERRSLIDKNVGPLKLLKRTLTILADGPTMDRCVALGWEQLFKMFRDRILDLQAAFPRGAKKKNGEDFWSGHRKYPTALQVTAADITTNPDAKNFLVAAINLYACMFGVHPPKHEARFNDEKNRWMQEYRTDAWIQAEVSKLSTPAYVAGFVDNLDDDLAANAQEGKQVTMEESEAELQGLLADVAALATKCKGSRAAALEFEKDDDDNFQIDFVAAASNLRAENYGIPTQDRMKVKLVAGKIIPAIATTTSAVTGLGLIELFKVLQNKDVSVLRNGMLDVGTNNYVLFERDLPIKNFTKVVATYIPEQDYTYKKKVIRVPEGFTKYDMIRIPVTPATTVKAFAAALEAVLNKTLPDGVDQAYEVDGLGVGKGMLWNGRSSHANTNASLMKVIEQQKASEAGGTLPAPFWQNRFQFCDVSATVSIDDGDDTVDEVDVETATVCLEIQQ
Kind of assay: Leishmania donovani Ubiquitin Activating Enzyme (LdE1). The class given is functional. As to conditions: 30 µM.

Assay [3] concerns the target AMP-activated protein kinase, AMPK (Homo sapiens) (UniProt P54646+O43741+P54619+Q9UGJ0+Q9Y478+Q13131+Q9UGI9). Kind of assay: AMP-dependent Kinase enzyme assay. An in vitro enzyme assay that detects ADP turnover that is directly proportional to AMPK activity. This uses naive AMPK that is activated during the assay with MK-8722. The note with it: 30 µM. Type of assay: functional.

Assay [4] has as its target Sialic acid-binding Ig-like lectin 9 (Homo sapiens) (UniProt Q9Y336). Kind of assay: Hs-Siglec9 ALPHAscreen SOP 20170721. As to conditions: 10 µM. In general terms: In Alpha technology, singlet oxygen from a donor bead excites a nearby acceptor bead.
For the next assay, the system named is Trypanosoma cruzi. Kind of assay: Trypanosoma cruzi phosphomannomutase and mannose-1-phosphate guanylyltransferase assay. Type of assay: functional. The note with it: 10 µM.
Assay [5] deals with T2, Arginase-2, mitochondrial (Homo sapiens) (UniProt P78540).
T2 sequence (whole entry): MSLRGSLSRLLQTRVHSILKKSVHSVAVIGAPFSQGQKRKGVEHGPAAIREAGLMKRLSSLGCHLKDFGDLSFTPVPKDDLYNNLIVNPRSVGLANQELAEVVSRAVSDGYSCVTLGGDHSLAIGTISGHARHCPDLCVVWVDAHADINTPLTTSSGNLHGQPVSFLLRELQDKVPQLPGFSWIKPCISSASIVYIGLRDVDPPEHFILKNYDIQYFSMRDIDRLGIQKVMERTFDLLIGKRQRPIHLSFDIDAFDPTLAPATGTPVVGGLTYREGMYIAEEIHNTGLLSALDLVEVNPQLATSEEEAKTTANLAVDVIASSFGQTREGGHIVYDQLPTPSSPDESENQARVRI
The experiment in a line: in vitro enzyme assay to detect the production of urea directly proportional to the activity of Arginase II. Further: in the data most compounds retested in dose-response had high values. The class given is functional. The note with it: 33.3 µM.

Assay [6] deals with T3, Proteasome subunit beta (Trypanosoma cruzi) (UniProt O96673).
T3 sequence (whole entry): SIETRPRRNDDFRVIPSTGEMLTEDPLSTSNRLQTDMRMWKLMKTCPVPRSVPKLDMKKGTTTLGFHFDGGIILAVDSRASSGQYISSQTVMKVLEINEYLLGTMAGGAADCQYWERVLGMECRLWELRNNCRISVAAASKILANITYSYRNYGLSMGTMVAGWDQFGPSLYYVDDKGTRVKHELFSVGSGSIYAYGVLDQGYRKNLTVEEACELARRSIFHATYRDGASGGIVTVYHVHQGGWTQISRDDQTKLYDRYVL
Kind of assay: Trypanosoma cruzi proteasome chymotrypsin-like activity (TcProtChymo) assay. Further: in the data most compounds retested in dose-response had high values. Type of assay: functional. The note with it: 9.37 µM.

For the next assay, the species on record is Homo sapiens. Kind of assay: To identify inhibition of the IFN signalling (Jak-Stat) pathway via expression of an eGFP reporter gene under the control of an IFN-stimulated response element (ISRE) containing MxA promoter. The note with it: 30 µM. Type of assay: functional. Background: A reporter such as luciferase makes a cellular process visible.
The target in assay [7] is T4, Tyrosyl-tRNA synthetase, putative (Trypanosoma cruzi (strain CL Brener)) (UniProt Q4DSP6).
T4 sequence (whole entry): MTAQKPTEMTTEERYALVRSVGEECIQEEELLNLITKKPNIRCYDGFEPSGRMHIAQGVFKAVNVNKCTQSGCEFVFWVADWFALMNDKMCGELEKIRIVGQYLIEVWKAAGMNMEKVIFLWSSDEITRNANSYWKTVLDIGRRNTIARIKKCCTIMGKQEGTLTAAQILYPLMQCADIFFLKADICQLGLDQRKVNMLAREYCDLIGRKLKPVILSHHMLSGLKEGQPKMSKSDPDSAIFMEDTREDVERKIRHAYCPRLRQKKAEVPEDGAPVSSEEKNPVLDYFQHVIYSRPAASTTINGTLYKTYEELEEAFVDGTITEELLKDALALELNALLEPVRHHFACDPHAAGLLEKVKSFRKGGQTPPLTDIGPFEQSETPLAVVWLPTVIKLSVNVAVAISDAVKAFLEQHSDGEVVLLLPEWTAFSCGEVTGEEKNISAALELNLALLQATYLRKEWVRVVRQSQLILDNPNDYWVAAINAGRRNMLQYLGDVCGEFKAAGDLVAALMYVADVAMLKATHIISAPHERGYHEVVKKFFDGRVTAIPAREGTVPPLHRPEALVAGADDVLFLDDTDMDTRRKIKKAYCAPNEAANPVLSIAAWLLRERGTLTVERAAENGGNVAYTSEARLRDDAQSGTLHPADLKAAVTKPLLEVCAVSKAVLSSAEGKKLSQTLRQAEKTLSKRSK
Kind of assay: Trypanosoma cruzi tyrosyl tRNA synthetase (TcYRS) _High Tyrosine SOP. Further: in the data most compounds retested in dose-response had high values. The class given is functional. The note with it: 30 µM.

Assay [8] concerns the target T4, Tyrosyl-tRNA synthetase, putative (Trypanosoma cruzi (strain CL Brener)). The experiment in a line: Trypanosoma cruzi tyrosyl tRNA synthetase (TcYRS) SOP. The class given is functional. As to conditions: 30 µM.
Assay [9] has as its target Chromo domain-containing protein 1 (Saccharomyces cerevisiae (strain ATCC 204508 / S288c) (Baker's yeast)) (UniProt P32657). Kind of assay: ScCHD-1 Enzyme Inhibition Assay. Further: in the data most compounds retested in dose-response had high values. The class given is functional. The note with it: 30 µM.

For some of these results: Measured potencies and affinities stand elsewhere.

Sequence of Chromo domain-containing protein 1 (Saccharomyces cerevisiae (strain ATCC 204508 / S288c) (Baker's yeast)) (P32657 whole entry, the tested form may be a part): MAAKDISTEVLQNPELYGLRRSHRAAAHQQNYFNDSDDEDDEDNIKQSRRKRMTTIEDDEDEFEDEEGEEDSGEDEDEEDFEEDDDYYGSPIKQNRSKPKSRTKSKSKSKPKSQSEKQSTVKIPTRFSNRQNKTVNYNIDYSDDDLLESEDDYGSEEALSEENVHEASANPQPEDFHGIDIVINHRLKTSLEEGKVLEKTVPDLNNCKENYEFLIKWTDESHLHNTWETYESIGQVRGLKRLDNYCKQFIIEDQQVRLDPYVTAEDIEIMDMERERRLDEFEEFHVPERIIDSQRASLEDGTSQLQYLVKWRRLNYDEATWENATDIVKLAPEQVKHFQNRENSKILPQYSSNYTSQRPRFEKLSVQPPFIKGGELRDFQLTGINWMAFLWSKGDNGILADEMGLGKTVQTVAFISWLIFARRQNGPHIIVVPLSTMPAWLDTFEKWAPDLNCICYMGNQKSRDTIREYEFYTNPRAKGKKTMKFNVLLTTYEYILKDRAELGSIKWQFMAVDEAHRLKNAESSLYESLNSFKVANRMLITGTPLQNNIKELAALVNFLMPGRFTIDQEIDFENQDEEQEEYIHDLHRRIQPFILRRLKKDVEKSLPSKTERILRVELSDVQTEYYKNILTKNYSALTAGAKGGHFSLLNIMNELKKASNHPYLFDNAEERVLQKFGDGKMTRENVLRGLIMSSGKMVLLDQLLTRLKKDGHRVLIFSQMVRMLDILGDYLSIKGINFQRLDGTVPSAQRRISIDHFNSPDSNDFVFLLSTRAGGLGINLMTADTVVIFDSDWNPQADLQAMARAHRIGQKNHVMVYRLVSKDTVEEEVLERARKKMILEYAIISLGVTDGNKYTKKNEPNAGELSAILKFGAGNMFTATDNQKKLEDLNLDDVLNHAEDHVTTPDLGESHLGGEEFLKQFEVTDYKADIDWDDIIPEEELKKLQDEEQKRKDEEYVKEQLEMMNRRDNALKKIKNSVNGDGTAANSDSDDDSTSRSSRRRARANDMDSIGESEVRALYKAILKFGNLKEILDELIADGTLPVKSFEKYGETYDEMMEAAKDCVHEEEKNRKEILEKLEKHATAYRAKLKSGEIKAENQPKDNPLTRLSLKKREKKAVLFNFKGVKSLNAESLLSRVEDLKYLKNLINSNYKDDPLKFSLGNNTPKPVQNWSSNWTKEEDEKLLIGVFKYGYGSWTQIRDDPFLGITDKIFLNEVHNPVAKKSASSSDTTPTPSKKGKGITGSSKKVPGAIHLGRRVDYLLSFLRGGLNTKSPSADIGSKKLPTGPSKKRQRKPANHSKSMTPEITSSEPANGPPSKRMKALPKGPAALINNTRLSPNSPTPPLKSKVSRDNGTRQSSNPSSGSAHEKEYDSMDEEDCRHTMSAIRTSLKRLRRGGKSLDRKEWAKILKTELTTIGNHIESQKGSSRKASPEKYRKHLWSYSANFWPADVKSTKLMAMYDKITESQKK
Sequence of Sialic acid-binding Ig-like lectin 9 (Homo sapiens) (Q9Y336 whole entry): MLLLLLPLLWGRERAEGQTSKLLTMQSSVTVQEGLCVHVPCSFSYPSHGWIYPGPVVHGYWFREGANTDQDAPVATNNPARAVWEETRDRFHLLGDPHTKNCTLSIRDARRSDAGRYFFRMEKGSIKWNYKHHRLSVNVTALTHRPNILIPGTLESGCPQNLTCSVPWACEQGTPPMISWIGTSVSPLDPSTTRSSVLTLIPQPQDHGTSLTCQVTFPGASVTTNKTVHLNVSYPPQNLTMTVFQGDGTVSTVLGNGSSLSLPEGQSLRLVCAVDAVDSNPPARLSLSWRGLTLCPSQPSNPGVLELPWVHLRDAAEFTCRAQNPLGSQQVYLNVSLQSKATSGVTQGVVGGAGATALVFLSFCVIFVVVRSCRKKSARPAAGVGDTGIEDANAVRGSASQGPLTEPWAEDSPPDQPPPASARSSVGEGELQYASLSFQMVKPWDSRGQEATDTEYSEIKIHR
Sequence of Protein translocase subunit SecA (Escherichia coli (strain K12)) (P10408 whole entry): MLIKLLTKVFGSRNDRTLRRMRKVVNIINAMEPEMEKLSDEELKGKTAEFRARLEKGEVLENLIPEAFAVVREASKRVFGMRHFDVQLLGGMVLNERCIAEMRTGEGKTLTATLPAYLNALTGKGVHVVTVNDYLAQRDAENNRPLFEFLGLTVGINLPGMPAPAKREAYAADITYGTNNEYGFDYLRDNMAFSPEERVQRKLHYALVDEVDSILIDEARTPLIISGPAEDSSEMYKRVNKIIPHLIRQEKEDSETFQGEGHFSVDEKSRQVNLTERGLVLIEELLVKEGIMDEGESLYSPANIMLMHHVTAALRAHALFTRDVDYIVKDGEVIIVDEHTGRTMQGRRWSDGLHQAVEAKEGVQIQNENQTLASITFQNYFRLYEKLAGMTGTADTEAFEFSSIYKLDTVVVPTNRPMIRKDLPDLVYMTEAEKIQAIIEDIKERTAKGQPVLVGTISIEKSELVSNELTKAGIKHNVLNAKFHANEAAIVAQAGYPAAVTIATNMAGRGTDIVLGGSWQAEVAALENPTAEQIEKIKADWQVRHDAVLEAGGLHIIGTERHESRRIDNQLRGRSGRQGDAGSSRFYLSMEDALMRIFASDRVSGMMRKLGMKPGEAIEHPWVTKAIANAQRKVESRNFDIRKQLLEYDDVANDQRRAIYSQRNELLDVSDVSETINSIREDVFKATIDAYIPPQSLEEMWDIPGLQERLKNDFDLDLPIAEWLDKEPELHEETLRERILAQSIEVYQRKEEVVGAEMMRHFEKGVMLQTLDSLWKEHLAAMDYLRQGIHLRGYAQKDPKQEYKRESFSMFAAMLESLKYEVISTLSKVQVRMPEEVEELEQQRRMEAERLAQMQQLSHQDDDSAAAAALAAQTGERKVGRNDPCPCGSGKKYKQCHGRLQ

Regarding `Cc1cc(=O)n(CC(=O)NCCC(C)C)c(-c2cccc(Cl)c2)n1`, the Percent Effect in assay [1] is -6.74%; in assay [2] it was 2.6%; in assay [3], 3.52%; in [4] it was 10.7%; with Trypanosoma cruzi, 2.85%; in [5], -9.65%. The Percent Effect in [6] is 6.49%; in the assay filed under Homo sapiens, 2.45%; in assay [7] it was 6.45%; in assay [8], 13.6%; in assay [9], 5.24%.
In the case of `O=C(c1ccncc1)N1CCC(c2nc(O)cc(-c3cccnc3)n2)C1` (stereo unspecified), the Percent Effect in [1] was -0.62%; in assay [2], 21.3%; in assay [3], -34.2%; in assay [4], -1.55%; with Trypanosoma cruzi it was 3.74%; in assay [5], 26.8%. In addition, the Percent Effect in assay [6] was 8.55%; in the assay listed under Homo sapiens, 17.1%; in [7] it was 8.51%; in assay [8] it was 11.5%; in assay [9], -5.75%.
As to `CCN(CC)c1ccc(C(=O)N(C)Cc2c(C)noc2C)cn1`, the Percent Effect in assay [1] is -4.04%; in assay [2] it was 10.5%; in assay [3], -4.84%; in assay [4] it was -2.69%; in the assay with Trypanosoma cruzi it was -7%; in assay [5], 10.1%. For the same molecule, the Percent Effect in [6] was -5.84%; in the assay filed under Homo sapiens, 10.8%; in assay [7] it was 3.45%; in assay [8] it was 11.1%; in [9] it was -1.15%.
`O=C(CCNC(=O)C1CCCC1)NCc1ccccc1Cn1cncn1`: the Percent Effect in assay [1] was -3.71%; in assay [2] it was 31.6%; in assay [3] it was 0.311%; in assay [4], -9.83%; in the assay on Trypanosoma cruzi it was -1.96%; in assay [5] it was -2.52%. The Percent Effect in assay [6] came to 7.87%; in the assay filed under Homo sapiens, 1.98%; in assay [7], 6.4%; in assay [8] it was 18.5%; in assay [9], 0.0492%.
As for `Cc1nc(C2CCN(C(=O)c3ccc(=O)n(C)c3)CC2)c2sccn12`, the Percent Effect was -2.51% in assay [1]; 4.05% in [2]; 3.65% in assay [3]; 3.19% in [4]; 1.58% with Trypanosoma cruzi; -3.02% in [5]. In addition, the Percent Effect is 10.4% in assay [6]; 3.58% in the assay filed under Homo sapiens; 3.23% in assay [7]; 6.49% in assay [8]; -13.8% in assay [9].
Consider `CCc1noc(C2CCCCN2C(=O)c2ccoc2C)n1` (stereo unspecified), for which the Percent Effect was -3.77% in [1]; 4% in assay [2]; -0.569% in assay [3]; 3.61% in assay [4]; -7.47% with Trypanosoma cruzi; -4.05% in assay [5]. The Percent Effect in assay [6] was 13.9%; in the assay filed under Homo sapiens, -6.22%; in [7] it was 1.06%; in assay [8], 5.13%; in [9], -6.62%.
Regarding `Cc1ccc(NC2CCN(C(=O)c3cccn3C)CC2)nn1`, the Percent Effect is -10.3% in [1]; 7.79% in [2]; -16.9% in assay [3]; 19.7% in assay [4]; 11.2% in the assay with Trypanosoma cruzi; 2.85% in [5]. Moreover, the Percent Effect was 18.4% in [6]; 26.6% in the assay filed under Homo sapiens; 10.7% in assay [7]; 24.4% in [8]; -12.9% in assay [9].
As to `CCc1nc(C2CCCN2Cc2nc(C3CC3)no2)no1` (stereo unspecified), the Percent Effect in assay [1] was -0.343%; in assay [2], 2.6%; in assay [3], -1.94%; in assay [4], 16.2%; in the assay with Trypanosoma cruzi, 2.65%; in [5] it was -12.4%. In addition, the Percent Effect was 9.15% in assay [6]; -6.21% in the assay filed under Homo sapiens; 0% in assay [7]; 1.24% in assay [8]; -6.42% in assay [9].
Turning to `CCc1n[nH]c(C2CN(C(=O)c3cnns3)CCO2)n1` (stereo unspecified), the Percent Effect in assay [1] was -3.59%; in assay [2] it was 0%; in assay [3] it was 2.14%; in [4] it was -2.18%; in the assay on Trypanosoma cruzi, -4.63%; in [5], -19%. The Percent Effect in assay [6] was 2.7%; in the assay filed under Homo sapiens it was 15.6%; in [7], 1.48%; in [8] it was -3.8%; in assay [9], -1.39%.
For the molecule `CS(=O)(=O)N1CCC(C(=O)NC(Cc2ccsc2)c2ccccn2)CC1` (stereo unspecified), the Percent Effect in [1] is -4.27%; in assay [2], 6.76%; in [3], 8.49%; in assay [4] it was 4.61%; with Trypanosoma cruzi it was 2.17%; in assay [5], 1.16%. Also, the Percent Effect in assay [6] is 4.84%; in the assay filed under Homo sapiens it was 13.2%; in assay [7], 5.38%; in assay [8], 9.09%; in [9] it was -8.15%.
Regarding `O=C(c1ccc(O)c(Cl)c1)N1CCC(c2n[nH]c(C3CC3)n2)CC1`, the Percent Effect in assay [1] was -6.1%; in [2] it was 3.8%; in [3], -0.285%; in assay [4] it was -6.96%; with Trypanosoma cruzi, -5.44%; in assay [5], -1.5%. Besides, the Percent Effect in assay [6] was 9.61%; in the assay filed under Homo sapiens, 8.98%; in assay [7], 1.04%; in assay [8] it was 0%; in assay [9], -0.322%.
